Assay results taken from PubChem BioAssay (Tox21).
Inconclusive results are not listed. Active and inactive are the calls of the source. Unless noted, the call rests on the fitted dose curve; in most records, active means well fitted curve in the direction sought with a large enough effect in the repeat runs; inconclusive means weak or mixed curves; inactive means no such curve, though single readings can be large; an effect the other way counts as inactive or inconclusive.

What was measured:
[1] = qHTS assay for small molecule agonists of the p53 signaling pathway (AID 651631; calls by dose curve; further: nearly all actives have a fitted effect of over 15% in size)
How it was run: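 Beta-lactamase reporter activity under p53 response elements was quantified in HCT-116 cells by FRET fluorescence, following 16 h incubation with test compounds at 37 °C and 2 h substrate development at room temperature.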

[2] = qHTS assay for small molecules that induce genotoxicity in human embryonic kidney cells expressing luciferase-tagged ATAD5 (AID 651632); further: nearly all actives have a fitted effect of over 15% in size
How it was run: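 DMSO vehicle served as the control. HEK293T reporter cells, 16 hr at 37C, then 30 min Amplite at room temperature; ATAD5 induction is measured as luciferase activity.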

[3] = qHTS assay for small molecule agonists of the p53 signaling pathway - cell viability (AID 651633; calls by dose curve;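 further: p53RE-bla HCT reporter cells with a stable beta-lactamase p53 reporter; series mostly up to about 83 µM; nearly all actives have a fitted effect of over 30% in size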)
How it was run: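 p53RE-bla cells, seeded at 4,000 per well and rested 5 h at 37 C/5% CO2, received compounds in DMSO for 16 h at 37 C. CellTiter-Glo was then added, and luminescence was read after 30 min at room temperature to gauge cytotoxicity.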

[4] = qHTS assay for small molecules that induce genotoxicity in human embryonic kidney cells expressing luciferase-tagged ATAD5 - cell viability (AID 651634; calls by dose curve; further: nearly all actives have a fitted effect of over 25% in size)
How it was run: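 Here HEK293T cells with the ATAD5 luciferase reporter are incubated with test compounds for 15.5 hr, and cytotoxicity is then gauged by measuring protease activity in live cells using fluorescence.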

[5] = qHTS assay for small molecule disruptors of the mitochondrial membrane potential - cell viability (AID 720634; calls by dose curve;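 further: human HepG2 liver cancer cells; series mostly up to about 83 µM; nearly all actives have a fitted effect of over 20% in size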)
How it was run: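 Viability of HepG2 cells is scored from ATP content by luminescence; cells are exposed to compound for 1 hr at 37 C and 5% CO2, then dosed with m-MPI dye before the CellTiter-Glo reagent.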

[6] = qHTS assay to test for compound auto fluorescence at 590 nm (red) in HepG2 cells (AID 720674)
How it was run: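 Intrinsic compound fluorescence in the red window (Ex/Em 540/590 nm) is measured in attached HepG2 cells exposed for 1 hr, DMSO vehicle as baseline, benchmarked to Rose Bengal sodium.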

[7] = qHTS assay to test for compound auto fluorescence at 535 nm (green) in HepG2 cells (AID 720675)
[8] = qHTS assay for small molecule disruptors of the mitochondrial membrane potential (AID 720635)
How it was run: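 HepG2 cells (2,000/well) attached overnight at 37C, then took compound for 1 hr at 37C, 5% CO2. Mito-MPS dye was added for 30 min; fluorescence was read at 490/535 nm (monomers) and 540/590 nm (aggregates).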

[9] = qHTS assay to test for compound auto fluorescence at 460 nm (blue) in HEK293 cells (AID 720678)
How it was run: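 Measured: blue fluorescence (Ex 405/Em 460 nm) of compound-treated HEK293 cells, incubated overnight at 37C with 5% CO2 and scaled to triamterene equivalents.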

[10] = qHTS assay to test for compound auto fluorescence at 590 nm (red) in HEK293 cells (AID 720679)
How it was run: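 Using HEK293 cells at 2,000 per well, the screen added 23 nL of each compound after cell attachment and incubated overnight (37C, 5% CO2). The plate reader then captured red-label fluorescence, Ex/Em 540/590nm.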

Measured: Potency

OC(Cn1cncn1)(c1ccc(F)cc1)c1ccccc1F (stereo not given)
inactive: [1] | [2] | [3] | [4] | [5] | [6] | [7]

CCC1(c2ccccc2)C(=O)N=C(O)NC1=O (stereo not given)
inactive: [1] | [2] | [3] | [4] | [5] | [8] | [6] | [7] | [9]

CC(C)NCC(O)c1ccc(N)c(C#N)c1 (stereo not given)
inactive: [1] | [2] | [3] | [4] | [5] | [8] | [6] | [7] | [9] | [10]

Nc1ccccc1Cl
inactive: [1] | [2] | [3] | [4] | [5] | [8] | [6] | [7] | [10]

COC(=O)C(c1ccccc1)C1CCCCN1 (stereo not given)
inactive: [1] | [2] | [3] | [4] | [5] | [8] | [6] | [7]

CCOP(=S)(OCC)Oc1nc(Cl)n(C(C)C)n1
inactive: [1] | [2] | [3] | [4] | [5] | [8] | [6] | [7] | [9]

[As]#[In]
inactive: [1] | [2] | [3] | [4] | [5] | [8] | [6] | [7] | [9]

CS(=O)(=O)c1cc(C(F)(F)F)ccc1C(=O)c1cnoc1C1CC1
inactive: [1] | [2] | [3] | [4] | [5] | [8] | [6] | [7] | [9] | [10]

NC1=NC(=O)C(c2ccccc2)O1 (stereo not given)
inactive: [1] | [2] | [3] | [4] | [5] | [8] | [6] | [7] | [10]

Cc1ncc(CNC(=O)N(CCCl)N=O)c(N)n1
inactive: [1] | [2] | [3] | [4] | [5] | [8] | [6] | [7] | [9] | [10]

CCN(Cc1ccc(Cl)nc1)/C(=C/[N+](=O)[O-])NC
inactive: [1] | [2] | [3] | [4] | [5] | [8] | [6] | [7] | [9] | [10]

CCOP(=S)(OCC)Oc1cc(-c2ccccc2)on1
inactive: [1] | [2] | [3] | [4] | [6] | [7] | [10]

Cc1cnc[nH]1
inactive: [1] | [2] | [3] | [4] | [5] | [6] | [7] | [9] | [10]

N#CC(Cl)(Cl)Cl
inactive: [1] | [2] | [3] | [4] | [5] | [6] | [7] | [10]

CCC(C)n1c(=O)[nH]c(C)c(Br)c1=O (stereo not given)
inactive: [1] | [2] | [3] | [4] | [5] | [6] | [7] | [9] | [10]

Cc1nnc2n1-c1sc(CCC(=O)N3CCOCC3)cc1C(c1ccccc1Cl)=NC2
inactive: [1] | [2] | [3] | [4] | [5] | [6] | [7] | [10]

CC(=O)CCc1ccc2c(c1)OCO2
inactive: [1] | [2] | [3] | [4] | [5] | [6] | [7] | [10]

CN1CCN(C(=O)O[C@H]2c3nccnc3C(=O)N2c2ccc(Cl)cn2)CC1
inactive: [1] | [2] | [3] | [4] | [5] | [6] | [7] | [9] | [10]

O=C(O)c1ccc2[nH]cc(CCCCN3CC=C(c4ccccc4)CC3)c2c1
inactive: [1] | [2] | [3] | [4] | [5] | [6] | [7] | [9] | [10]

NC(=S)C(N)=S
inactive: [1] | [2] | [3] | [4] | [5] | [6] | [7] | [10]

CN1CCC(O)(c2ccc(F)cc2)C(C(=O)c2ccc(F)cc2)C1 (stereo not given)
inactive: [1] | [2] | [3] | [4] | [5] | [6] | [7] | [9] | [10]

COP(N)(=S)Oc1ccccc1C(=O)OC(C)C (stereo not given)
inactive: [1] | [2] | [3] | [4] | [5] | [6] | [7] | [9] | [10]

N#CCBr
inactive: [1] | [2] | [3] | [4] | [5] | [6] | [7] | [10]

CC(C)(C)C(=O)C(Oc1ccc(Cl)cc1)n1cncn1 (stereo not given)
inactive: [1] | [2] | [3] | [4] | [6] | [7] | [9] | [10]

CCCCCCI
inactive: [1] | [2] | [3] | [4] | [5] | [6] | [7] | [10]

O=NN1CCCCC1
inactive: [1] | [2] | [3] | [4] | [5] | [6] | [7] | [9] | [10]

N#CCNCC#N
inactive: [1] | [2] | [3] | [4] | [5] | [6] | [7] | [9] | [10]
